Compound activity (PubChem)
Hits are enriched below; roughly 11% of the tested compounds scored in any of these assays.
FLuc inh-1 – Photinus pyralis luciferase inhibition | purified P. pyralis luciferase, luminescence, biochemical | hit rate 2.5% among 76,000 | Potency, µM (doses to about 115 µM), actives largely listed as inhibitors; note: % is set by controls: 0 for no effect and ±100 for the full control effect; nearly all actives have a fitted effect of over 65% in size
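Purified P. pyralis luciferase (10nM final) in 50mM Tris acetate pH 7.5, 10mM Mg acetate, 0.01% Tween-20, 0.05% BSA with 10uM D-luciferin and 10uM ATP. Compounds titrated qHTS. Luminescence imaged on CCD.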
hNpr1 antagonist – antagonists of human natriuretic peptide receptor Npr1. P16066. HEK293 hNpr1 GloSensor cGMP, ANP-stimulated luminescence. Potency, µM (titrated, usually from 46.3 µM), without a hit: at the highest dose activity change, negative = inhibition, hits mostly inhibitors. hit rate 1.6% among 76,000; calls by dose curve; note: % is set by controls: 0 for no effect and ±100 for the full control effect; nearly all actives have a fitted effect of over 60% in size
Target sequence (P16066 whole entry, looked up): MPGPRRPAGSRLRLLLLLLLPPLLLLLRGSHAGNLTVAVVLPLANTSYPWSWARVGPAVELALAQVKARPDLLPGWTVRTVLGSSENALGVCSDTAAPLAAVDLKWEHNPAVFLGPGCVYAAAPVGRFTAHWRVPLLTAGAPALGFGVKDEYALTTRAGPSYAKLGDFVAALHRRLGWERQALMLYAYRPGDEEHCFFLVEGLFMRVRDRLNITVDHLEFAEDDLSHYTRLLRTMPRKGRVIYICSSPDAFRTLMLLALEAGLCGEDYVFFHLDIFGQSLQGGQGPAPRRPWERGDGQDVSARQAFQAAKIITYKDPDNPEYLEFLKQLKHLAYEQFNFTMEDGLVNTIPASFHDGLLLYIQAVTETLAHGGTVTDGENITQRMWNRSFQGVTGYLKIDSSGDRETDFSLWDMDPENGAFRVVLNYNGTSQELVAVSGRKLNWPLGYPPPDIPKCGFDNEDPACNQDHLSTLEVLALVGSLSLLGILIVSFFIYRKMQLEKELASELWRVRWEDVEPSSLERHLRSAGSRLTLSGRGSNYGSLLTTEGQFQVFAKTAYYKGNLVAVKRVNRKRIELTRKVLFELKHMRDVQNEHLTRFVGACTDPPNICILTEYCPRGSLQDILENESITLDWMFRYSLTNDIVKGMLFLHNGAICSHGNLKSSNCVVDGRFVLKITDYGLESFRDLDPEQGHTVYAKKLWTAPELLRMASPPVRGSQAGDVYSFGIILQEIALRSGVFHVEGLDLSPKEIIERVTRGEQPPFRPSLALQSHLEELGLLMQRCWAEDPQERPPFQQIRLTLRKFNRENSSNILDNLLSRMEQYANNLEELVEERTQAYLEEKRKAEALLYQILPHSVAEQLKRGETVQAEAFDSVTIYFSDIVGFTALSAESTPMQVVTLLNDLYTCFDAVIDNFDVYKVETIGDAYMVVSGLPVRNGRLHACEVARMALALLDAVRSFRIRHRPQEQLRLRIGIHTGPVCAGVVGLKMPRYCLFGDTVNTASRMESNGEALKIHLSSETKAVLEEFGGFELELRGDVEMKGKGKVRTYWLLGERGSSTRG
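Compound pre-incubated 30 min at room temperature on GloSensor-loaded HEK293 cells stably carrying hNpr1 and the pGS-40F cGMP biosensor. Stimulation uses hNppA at 0.1 nM final; luminescence is taken at baseline and 20 min post-agonist.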
HEK cytotox – HEK 293 cell cytotoxicity; HEK 293 viability, ATP luminescence (CellTiter-Glo), 48-72 h; Potency, µM (doses to about 115 µM), without a hit: at the highest dose activity change, negative = cytotoxicity, hits mostly inhibitors; hit rate 6.6% among 94,000; AID 1345083; note: % is set by controls: 0 for no effect and ±100 for the full control effect; nearly all actives have a fitted effect of over 60% in size
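Read-out: CellTiter-Glo ATP luminescence. Cells: HEK 293, 250 cells/well. Exposure: 48 or 72 hr, 37 degree Celsius.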
3T3 cytotox – NIH 3T3 cell cytotoxicity; NIH 3T3 viability, CellTiter-Glo ATP luminescence, 48-72 h; Potency, µM (top dose mostly 96.7 µM), for the others: top-dose activity change, negative = cytotoxicity, most hits filed as inhibitors; hit rate 4.3% among 94,000; note: % is set by controls: 0 for no effect and ±100 for the full control effect; nearly all actives have a fitted effect of over 55% in size
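Viability of NIH 3T3 cells after 48 or 72 hr compound treatment at 37 °C was assessed by CellTiter-Glo, with luminescence imaged following a 10 min room-temperature step.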
FLuc SDR -ATP – firefly luciferase binding stabilization, ATP absent; shares compounds with FLuc inh-1; Purified FLuc-C-HiBiT, Nano-Glo HiBiT luminescence, no ATP; Potency, µM (series often up to 32.7 µM), without a hit: top-dose activation (signal gain), actives largely listed as activators; hit rate 7.8% among 1,300; AID 1963318; note: nearly all actives have a fitted effect of over 55% in size
FLuc SDR ATP – binders stabilizing firefly luciferase, plus ATP | shares compounds with FLuc inh-1 | purified FLuc-C-HiBiT + ATP, HiBiT complementation luminescence | Potency, µM (doses to about 32.7 µM), for inactives: top-dose activation (gain of signal), usual class: activators | hit rate 8.7% among 1,300 | AID 1963319;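 note: signal reports ligand binding via conformational change of the enzyme rather than luciferase catalysis; % of control where 0% means no effect; nearly all actives have a fitted effect of over 55% in size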
FLuc inh-2 – blocks firefly luciferase enzymatic activity | shares compounds with FLuc inh-1 | purified FLuc-C-HiBiT enzyme, luciferin luminescence | Potency, µM (highest dose often 32.7 µM), for inactives: at the highest dose activity change, negative = inhibition, most hits filed as inhibitors | hit rate 42% among 1,300 | AID 1963320; note: % is set by controls: 0 for no effect and ±100 for the full control effect; nearly all actives have a fitted effect of over 70% in size
* marks the source's active call; other numbers are inactive results; i = inactive; ? = inconclusive; . = not tested or not shown; [ ] = dose if it differs, or a comment. Unless noted, calls come from the whole dose curve; as a rule, active = well fitted curve in the direction sought with a large enough effect; inconclusive = small, poorly fitted or top-dose-only effect, or another doubt; inactive = no such curve, though single readings can be large; an effect the other way counts as inactive or inconclusive. Potency is the fitted concentration of half-maximal effect.

SMILES	FLuc inh-1	hNpr1 antagonist	HEK cytotox	3T3 cytotox	FLuc SDR -ATP	FLuc SDR ATP	FLuc inh-2
CC1(NC(=O)C2CC2)CN(Cc2nc(-c3ccccc3)cs2)C1	13µM*	?	-29%[172 µM]	?	16%[49.3 µM]	13%[49.3 µM]	?
COc1cccc(C(=O)Nc2ccc(-c3nc4ccccc4s3)c(O)c2)c1	.	.	.	.	13%	9%	1%
Cc1nn(-c2ccccn2)c(C)c1[C@@H]1C=C[C@@H](NC(=O)NC(C)C)C1	?	1%[70.6 µM]	-24%[172 µM]	?	.	.	.
Cc1csc(NC(=O)c2nc3c(o2)CCN(Cc2ccccc2F)CC3)n1	4.5µM*	-21%[70.6 µM]	?	?	?	18%[49.3 µM]	?
CCN(c1ncnc2c1cnn2-c1cccc(Cl)c1)C1CCCCC1	.	.	.	.	27%	?	5.6µM*
COc1ccc(-c2cnc(Nc3ccccc3)c3c2CCO3)cn1	3.5µM*	?	?	?	19%[49.3 µM]	12%[49.3 µM]	?
O=C(NCC1Cn2cccc2C(=O)N1Cc1ccccc1)c1ccc2ncccc2c1 (stereo not given)	i	-11%	?	-14%	.	.	.
CCC(C)(C)NC(=O)c1cccc2c1CCN2C(=O)Nc1cccc(C)c1	7.9µM*	-22%	?	-27%	?	11µM*	7.9µM*
O=C(c1cncc(N2CCCC(CCc3cccc(F)c3)C2)n1)N1CCCCC1 (stereo not given)	i	-15%	?	?	.	.	.
O=Cc1ccccc1-c1ccc(OC(F)(F)F)cc1	.	.	-26%[287 µM]	?	.	.	.
COc1cccc(C(=O)N2CCC(N3C[C@H](O)C[C@H]3C(=O)Nc3ccc(F)cc3)CC2)c1	i	-14%	-18%	-21%	.	.	.
c1cnc(-c2noc(-c3nc(-c4ccc5c(c4)OCO5)no3)n2)cn1	i	-9%	2%	3%	.	.	.
Cc1ccccc1-c1ccc(COc2ccc3c(cnn3CCC(=O)O)c2)cc1	?	-16%[70.6 µM]	?	?	20%[49.3 µM]	13%[49.3 µM]	16µM*
COc1ccc(-c2noc(-c3ccc(N4CCN(C)CC4)c([N+](=O)[O-])c3)n2)cc1	.	.	.	.	21%	13%	?
CNC(=O)c1cc(C2CC2)nc2c1c(C1CCCN1C(=O)c1ccccc1Cl)nn2C (stereo not given)	.	.	i	-24%	.	.	.
COc1cccc(-c2nc(-c3cccc(C(=O)O)c3)no2)c1	.	.	.	.	12µM*	0.007µM*	0.0039µM*
Cc1ccc2oc([C@H]3CCN(Cc4cccs4)C3)nc2c1	10µM*	-23%[70.6 µM]	100µM*	?	18%[49.3 µM]	16%[49.3 µM]	?
Cc1cc(-c2cccc(COc3ccc4c(cnn4CC[S+](C)(=O)[O-])c3)c2)ccn1	13µM*	10µM*	25µM*	25µM*	20%[49.3 µM]	12%[49.3 µM]	?
COc1ccccc1C(=O)Nc1ccc(-c2nc3ccccc3s2)c(C)c1	.	.	.	.	23%	14%	?
Cc1c(-c2ccc(F)cc2)[nH]c2ccc(CNC(=O)CN3CCOC3=O)cc12	13µM*	-22%	?	?	14%	10%	?
COc1cccc(C(=O)Nc2ccccc2-c2nc3ccccc3s2)c1	.	.	.	.	8%	8%	1%
Cc1nc(NC(=O)C2CC(=O)N(c3n[nH]c4cccc(F)c34)C2)sc1C (stereo not given)	i	2%	?	-9%	.	.	.
CC(C)(C)C(=O)Nc1ccc(-c2nc3ccccc3s2)cc1	.	.	.	.	0.078µM*	0.044µM*	0.02µM*
COc1cccc(F)c1-c1ccc(COc2ccc3c(cnn3CCC(=O)O)c2)cc1	25µM*	-8%[70.6 µM]	?	?	16%[49.3 µM]	10%[49.3 µM]	?
Cc1ccc2nc(-c3ccc(NC(=O)COc4ccccc4C(C)(C)C)cc3)sc2c1	.	.	.	.	19%	12%	?
SMILES	FLuc inh-1	hNpr1 antagonist	HEK cytotox	3T3 cytotox	FLuc SDR -ATP	FLuc SDR ATP	FLuc inh-2
Cc1cccc(NC(=O)c2cc(-c3ccc4c(c3)OCCO4)on2)c1	.	.	.	.	5µM*	?	0.44µM*
O=C(CNC(=O)c1cccc(-c2ccsc2)c1)NCC(F)F	.	.	-18%[172 µM]	-22%[138 µM]	.	.	.
Cc1ccc(-c2nc3ccccc3s2)cc1NC(=O)COc1ccccc1	.	.	.	.	13%	8%	-9%
CC(C)C[C@@H]1N[C@H](C(=O)NCc2ccccc2)Cc2cn(Cc3ccncc3)c3cccc1c23	i	-5%	?	?	.	.	.
C[C@H]1[C@@H]2[C@H]3OC(=O)[C@H](C)C3CC[C@@]2(C)CC[C@@H]1NC(=O)c1ccncc1 (stereo not given in full)	i	-4%[70.6 µM]	-29%[172 µM]	-28%[138 µM]	.	.	.
COc1ccc(-c2nc(C3CC(=O)N(c4ccc(OC)c(OC)c4)C3)no2)cc1OC (stereo not given)	i	-9%	?	?	.	.	.
COc1ncc(-c2n[nH]c3c2CC(=O)N(CCOc2ccccc2)C3)cn1	i	-13%[70.6 µM]	-47%[172 µM]	?	.	.	.
O=C(N[C@H]1CCN2C(=O)c3cc(/C=C/c4ccc(O)cc4)ccc3NC(=O)[C@H]12)c1cnccn1	13µM*	3%	?	-6%	20%	8%	-13%
COc1ccc(NC(=O)CCC2CCN(C(=O)c3ccccc3)CC2)c(OC)c1	i	-10%	?	-27%	.	.	.
COc1ccc(-c2cc(-c3cccc(O)c3)cn3cncc23)cc1	i	-21%[70.6 µM]	?	?	.	.	.
O=C(Nc1ccccc1)N1CC(Oc2ccc(-c3nc(-c4ccccc4)no3)cc2)C1	1.3µM*	-22%	?	-3%	17%	14%	?
CCN(CC)S(=O)(=O)c1ccc2nc(NC(=O)c3cccnc3)sc2c1	.	.	.	.	16%	11%	?
CC(C)NC(=O)c1nc2sccn2c1-c1ccc(F)cc1	.	.	-16%[172 µM]	-33%[138 µM]	.	.	.
Cc1ccc2nc([C@H]3CCN(C(C)C)C3)[nH]c2c1	7.9µM*	28µM*	?	-25%[174 µM]	17%[65.7 µM]	16%[65.7 µM]	?
O=C1NCCCCCCN(Cc2ccncc2)[C@@H]2CN(C(=O)Nc3ccc4c(c3)OCCO4)CC[C@H]12	11µM*	-3%	-21%	?	20%	17%	?
Nc1ccc2ncnc(N3CCCC3)c2c1	i	-9%	?	-22%	.	.	.
CCOc1ccc(-c2cc(CCCC(=O)NCCc3ccc(OCC)c(OCC)c3)no2)cc1	.	.	.	.	13%	?	3.5µM*
O=C1CC(c2ccccc2)N(Cc2ccc(C(F)(F)F)cc2)CCCCCN1 (stereo not given)	i	?	?	?	.	.	.
